# The list is not random: actives were taken first. Their share in the collection is about 4%.
# TROY signal inh: blocks TROY-dependent signaling in reporter cells | Q293 LMP1-TROYcd NF-kB luciferase reporter, 4 h | inhibition, % at 10 µM | hit rate 0.98% among 360,000;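 active means compounds whose plate-normalised and pattern-corrected inhibition of the luciferase reporter signal at the single screening dose is 50% or more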
# TWEAK-Fn14 inh: blocks TWEAK-Fn14 interaction in a reporter cell assay | TWEAK-stimulated Fn14 reporter cells, luciferase luminescence, 8 h | inhibition, % at 10 µM | hit rate 2% among 360,000; in the data active means inhibition above about 50%
# Peg3 prom inh: inhibitors of Peg3 promoter. HeLa PEG-Prom luciferase reporter, luminescence, overnight. inhibition, % at 20 µM. hit rate 1.7% among 360,000;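 active means inhibition of at least 50% at 20 µM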
# HIF-2a block: HIF-2a inhibition; 786-0 RCC cells HIF-2a reporter, luciferase luminescence, overnight; inhibition, % at 18.8 µM; hit rate 0.72% among 360,000;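 active means inhibition of the luminescence signal of 40% or more relative to plate controls, in a single-dose primary screen at 18.75 µM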
# KKLEB tox: CF airway cell cytotoxicity counter-screen; hit rate 0.36% among 360,000; KKLEB CF airway cells viability, ATPlite luminescence, overnight; stronger effect = lower value; cells stimulated with P. aeruginosa culture filtrate; activity change (cytotoxicity), % at 5 µM; AID 602141;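 active means corrected activity change at or below -50% at 5 µM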
# CF NFkB block: cystic fibrosis NF-kB activation inhibition; inhibition, % at 5 µM; hit rate 0.86% among 360,000; KKLEB NF-kB-GFP reporter, PAF-induced, GFP fluorescence overnight; AID 588850;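 active means at least 50% inhibition at 5 µM, scaled per plate between neutral and stimulator controls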;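 further: PAF is a Pseudomonas aeruginosa culture filtrate used as stimulus; plate controls were PAF-stimulated DMSO wells for no effect and unstimulated DMSO wells for full effect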
# An asterisk follows results filed as active; . = not tested or not shown.
SMILES,TROY signal inh,TWEAK-Fn14 inh,Peg3 prom inh,HIF-2a block,KKLEB tox,CF NFkB block
CC(C)c1c(C(=O)N/N=C/c2cccc(OCc3ccccc3)c2)nnn1-c1nonc1N,58*,43,-10,-117,-7,-8
CC(=O)Nc1ccc(S(=O)(=O)N2CCC(N3CCCCCC3)CC2)cc1,20,6,10,17,-1,-5
O=C(Nc1ccc(Br)cn1)c1ccc(COc2c(F)c(F)cc(F)c2F)o1,8,-17,3,-14,6,4
CCN(Cc1ccccc1)N=Nc1ccccc1,-21,-11,18,-2,3,-19
COc1ccc(C(C(=O)NC2CCCC2)N(C(=O)c2snc(C(N)=O)c2N)c2ccccc2OC)cc1OC (configuration not stated),4,53*,-7,9,4,-24
CCc1nnc(NC(=O)CSc2ncnc3c2oc2ccccc23)s1,-6,2,44,13,-11,17
O=S(=O)(NCc1ccc(F)cc1)c1ccc(Br)cc1Br,-3,0,-6,-16,-16,20
O=C(N=C1SC2CS(=O)(=O)CC2N1Cc1ccccc1)C1CC1 (configuration not stated),-5,11,6,17,17,-25
O=C(Nc1ccc(S(=O)(=O)Nc2nccs2)cc1)c1cccc(N2C(=O)c3ccccc3C2=O)c1,-3,8,-12,4,-4,-5
Cc1ccc(S(=O)(=O)N2CCN(c3ccnc4cc(Cl)ccc34)CC2)cc1,31,51*,7,18,2,17
Cn1cccc1C(=O)NNC(=O)COc1ccccc1Cl,-41,-15,-79,-109,-1,7
CC(=O)Nc1ccc(-c2csc(NC(=O)C3CC(=O)N(c4ccc5c(c4)OCCO5)C3)n2)cc1 (configuration not stated),39,14,5,31,-13,-3
Cc1ccc(NC(=O)C2Cc3ccccc3CN2C(=O)c2ccco2)cc1S(=O)(=O)N(C)C (configuration not stated),72*,9,-29,-102,3,-12
COc1cccc(C(=O)OC(C)C(=O)NCC2CCCCC2)c1 (configuration not stated),0,-7,12,11,-4,24
COc1cc(C2C3=C(COC3=O)OC(C)(C)Oc3cc4c(cc32)OCO4)cc(OC)c1OC (configuration not stated),17,-5,-21,23,-40,64*
CC(=O)Nc1ccc(SCC(=O)c2cc(C)n(-c3ccccc3)c2C)cc1,44,73*,20,22,-31,-8
Cn1nc(C(C)(C)C)cc1C(=O)N1CCCC(C)(C(=O)NS(=O)(=O)C2CC2)C1 (configuration not stated),11,-1,-4,11,2,-12
COc1cccc(CC(=O)OCC(=O)NCCc2ccc(F)cc2)c1,-8,54*,10,7,-2,-12
Cc1cc(NC(=O)CCN2C(=O)/C(=C/c3ccccc3Cl)SC2=S)no1,2,-28,9,0,-15,14
COC(=O)c1ccc(CCc2cc(O)ccc2O)cc1,4,87*,-84,32,-6,23
CCCCNC(=NCc1cccc(C(F)(F)F)c1)Nc1ccccc1,-8,-7,76*,-4,-8,11
CCOC(=O)CCc1c(C)c2ccc(OCc3cc([N+](=O)[O-])ccc3OC)cc2oc1=O,23,4,0,18,-54*,3
Cc1nnsc1NC(=O)OCc1ccc(C(C)(C)C)cc1,.,56*,-29,-7,3,-6
COc1cc([C@H]2[C@@H]3CCCC[C@]3(O)CCN2CC(=O)Nc2ccc(C)cc2)ccc1O,7,66*,-9,0,-6,-13
O=C(O)COc1ccc(C=C2SC(=S)N(c3ccccc3)C2=O)cc1,-12,41,-33,43*,2,-4
SMILES,TROY signal inh,TWEAK-Fn14 inh,Peg3 prom inh,HIF-2a block,KKLEB tox,CF NFkB block
CC(C)(C)c1cc[n+](/C(C(=S)Nc2ccccc2F)=C(/[O-])c2ccc3c(c2)OCCO3)cc1,-16,12,-58,-93,8,6
COc1ccc(N2CCN(C(=O)c3ccc(COc4ccc([N+](=O)[O-])cc4)o3)CC2)cc1,27,51*,6,11,-11,14
O=C(/C=C/c1ccc(O)cc1)c1ccc(NC2=C(N3CCCCC3)C(=O)c3ccccc3C2=O)cc1,5,53*,-46,-62,-15,55*
CCn1cc(S(=O)(=O)Nc2ccc3c(c2)OCCO3)cn1,86*,88*,37,33,8,-18
COc1ccc(-c2nc(CS(=O)(=O)CC(=O)NCCCN3CCN(C)CC3)c(C)o2)cc1,4,1,-5,-1,8,-5
Cc1ccc(NC(=O)CSc2nnc(-c3ccc(S(=O)(=O)N4CCCC4)cc3)o2)cc1C,6,-34,60*,6,4,-4
Cc1cccnc1NC(=O)c1ccc(OCC2CCCO2)cc1 (configuration not stated),-30,-17,-37,-106,-24,15
COc1ccc(NS(=O)(=O)c2ccc(C)c(C(=O)NCCCn3ccnc3)c2)cc1,0,2,3,13,8,3
COc1cccc(/C=C/C(=O)OCC(=O)c2c[nH]c3ccccc23)c1OC,34,55*,-1,-27,-1,-19
CC(=O)OCC(=O)[C@@]12OC3(CCCC3)O[C@@H]1C[C@H]1[C@@H]3CCC4=CC(=O)C=C[C@]4(C)[C@@]3(F)[C@@H](O)C[C@@]12C,17,-25,-4,26,14,82*
CCOc1ccc(CCNC(=O)COC(=O)c2ccc(C)s2)cc1OCC,2,-2,8,9,-1,14
O=C(OC(c1ccccc1)c1nccc2ccccc12)c1ccccc1 (configuration not stated),87*,98*,-25,-31,-12,23
O=C(Cn1ncc(N2CCCC2)c(Cl)c1=O)c1ccc(Cl)cc1,-58,-5,-236,-163,9,6
Cc1cc(C(=O)OCC(=O)c2cccs2)ccc1[N+](=O)[O-],-39,-9,-14,0,12,-40
COc1ccc(CN(C)C(=O)c2cccc(NC(=O)CC3SC(N4CCCCC4)=NC3=O)c2)c(OC)c1 (configuration not stated),49,74*,54*,-5,8,7
C=C(C)CN=C1SC(C(=O)Nc2sc3c(c2C(=O)OC)CCC3)C(N)=C1C(N)=O (configuration not stated),5,57*,15,9,22,-13
c1ccc2c(c1)CCN(c1ncnc3c1[nH]c1ccccc13)C2,48,85*,30,0,0,-20
CCc1nnc(NC(=O)CCc2ccc(C)o2)s1,3,2,-18,-8,-2,11
CC(C)N(C(C)C)S(=O)(=O)c1ccc(N2CCc3ccccc3C2)nc1,49,58*,-168,-124,-7,16
CCc1nnc(NC(=O)c2nn(-c3ccccc3)nc2C)s1,-16,-2,-6,4,5,0
O=C(Nc1cccc(Cl)c1)Nc1ccnc(-c2cccnc2)n1,17,53*,78*,-73,10,-107
